Hits are enriched below; roughly 12% of the tested compounds scored in any of these assays.
G9a block: G9a (human) methyltransferase inhibition. G9a H3K9 monomethylation, AlphaScreen, 2 h. Potency, µM (doses to about 102 µM), most hits filed as inhibitors. Q96KQ7. hit rate 8.8% among 350,000; further: nearly all actives have a fitted effect of over 75% in size
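AlphaScreen read-out: biotin-H3K9 peptide (500 nM) methylation by 20 nM enzyme with 20 uM SAM, 2 h at room temperature after 15 min compound preincubation; anti-monomethyl H3K9 antibody plus donor/acceptor beads, 10 min dark.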
PLK1 PBD inh: inhibitors of human PLK1 polo-box domain binding | Plk1 PBD binding of FITC phosphopeptide, fluorescence polarization | hit rate 2.8% among 360,000 | Potency, µM, usual class: inhibitors; further: series mostly up to about 57 µM; nearly all actives have a fitted effect of over 65% in size
JMJD2A Tudor inh: inhibitors of human JMJD2A Tudor domain; AlphaScreen JMJD2A-Tudor / H3K4me3 peptide binding; Potency, µM (highest dose often 114 µM), most hits filed as inhibitors; hit rate 4.4% among 390,000; further: nearly all actives have a fitted effect of over 50% in size
HP1b binding inh: blocks HP1-beta chromodomain binding to methylated histone tails; Potency, µM (top dose mostly 114 µM), actives largely listed as inhibitors; hit rate 0.56% among 390,000; AlphaScreen HP1-beta / biotin-H3K9me3 peptide binding; further: nearly all actives have a fitted effect of over 70% in size
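HP1-beta protein (50 nM final) preincubated 30 min at room temperature with biotinylated H3(1-18)K9me3 peptide (50 nM) in PBS pH 7.4, 0.01% Tween-20, then compound added for 30 min. AlphaScreen streptavidin donor/nickel chelate acceptor beads (10 ug/mL final), 30 min dark, luminescence read.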
Sfp PPTase inh: inhibitors of Bacillus subtilis Sfp phosphopantetheinyl transferase; hit rate 3.5% among 310,000; Potency, µM, most hits filed as inhibitors; Biochemical Sfp PPTase activity, qHTS; AID 1490;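 further: the enzyme is Sfp with the accession as filed and its product quenches rhodamine fluorescence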
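Compounds were incubated with enzyme (final 15 nM) for 15 min at room temperature before substrate addition started the reaction. Fluorescence at 525 nm excitation, 598 nm emission was recorded immediately and after 30 minutes.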
BAZ2B inh: BAZ2B (human) inhibition; Q9UIF8; AlphaScreen BAZ2B-H3K14Ac peptide displacement; Potency, µM (titrated, usually from 114 µM), hits mostly inhibitors; hit rate 4.4% among 360,000; AID 504333; further: nearly all actives have a fitted effect of over 60% in size
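BAZ2B 50 nM plus b-H3(5-23)K14Ac 50 nM, PBS pH 7.4/0.01% Tween-20, 30 min RT; compound added (max 110 uM), 30 min RT; streptavidin donor/Ni-chelate acceptor beads 10 ug/mL final, 20 min dark; AlphaScreen read.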
Numbers stand for hits; i = inactive; ? = inconclusive; nt = not tested or not shown; ! = not confirmed by another sample; [ ] = dose if it differs, or a comment. The call rests on the fitted dose curve; in most records, active means well fitted curve in the direction sought with a large enough effect; inconclusive means small, poorly fitted or top-dose-only effect, or another doubt; inactive means no such curve, though single readings can be large; an effect the other way counts as inactive or inconclusive.

SMILES | G9a block | PLK1 PBD inh | JMJD2A Tudor inh | HP1b binding inh | Sfp PPTase inh | BAZ2B inh
O=C(Nc1cc(S(=O)(=O)N2CCOCC2)ccc1N1CCCC1)c1ccc(F)cc1 | ? | 9.5µM | i | ? | nt | i
CNc1ccc(Br)cc1C(O)c1ccccc1 (stereo not drawn) | i[12.7 µM] | i | i | i | 89.1µM | i
COc1ccc(S(=O)(=O)N2CCCC2=O)cc1N(C)S(C)(=O)=O | i | i | i | i | i | i
COc1ccccc1NC(=O)CCN1C(=O)/C(=C/c2cc(OC)c(OC)c(OC)c2)SC1=S | i[0.501 µM] | i | i | i | 45µM | i
Cc1cc(NC(=O)CSc2ncnc3sccc23)no1 | i | i | i | i | i | i
CCOC1=C/C(=C/c2c(N)n3nc(S(=O)(=O)CC)sc3nc2=O)C=CC1=O | 35µM | i | i | i | i | i
COc1[nH]c(/N=C/c2ccccc2)c(C#N)c1C#N | 3.16µM | 21.2µM | 44.7µM! | i | i | ?
Cc1ccc(Cl)cc1NC(=O)C(=O)NCCc1sc(-c2ccc(F)cc2)nc1C | i | nt | i | i | nt | i
COc1ccc(S(=O)(=O)N2CCCCCC2)cc1NC(=O)CN1C(=O)NC(C)(c2ccccc2)C1=O (stereo not drawn) | 15.8µM | i | i | i | nt | i
CC(=O)C1=C(C)Nc2ncnn2C1c1ccccc1 (stereo not drawn) | i | i | i | i | i | i
N#C/C(=C\c1ccc(O)c(O)c1)C(=O)N1CCCC1 | 13µM | i | ? | i | 63µM | nt
CCCCn1c(-c2ccccc2)cnc1SCC(=O)NCCc1ccc(OC)c(OC)c1 | ? | i | 56.2µM | ? | i | 44.7µM
C=CCn1c(-c2cccn(Cc3ccc(Cl)cc3Cl)c2=O)n[nH]c1=S | 2.8µM | i | 56µM | i | i | i
CC1C(=O)C(C)(C)C(=O)OC1c1ccc([N+](=O)[O-])cc1 (stereo not drawn) | 50µM | i | i | i | i | i
O=C(COc1ccccc1F)Nc1ccc(N2CCOCC2)cc1N1CCOCC1 | ? | i | i | i | nt | i
COc1ccc(C2/C(=C(\O)c3ccc4c(c3)OCCO4)C(=O)C(=O)N2CCCN(C)C)cc1 (stereo not drawn) | ? | i | i | i | i | i
CCOC(=O)n1cnc2nc(N)nc(SC)c21 | nt | i | i | i | nt | nt
N/N=C1\CCCc2c1[nH]c1ccc([N+](=O)[O-])cc21 | nt | ? | ? | i | i | i
CC(C)(C)NC(=O)C(c1cccs1)N(Cc1ccc(F)cc1)C(=O)c1csnn1 (stereo not drawn) | nt | 26.7µM | ? | i | i | i
COc1cccc(C(=O)/C=C2\NCCc3cc(OC)c(OC)cc32)c1 | 50µM | i | ? | i | i | ?
O=C1CCCC(O)=C1C(C#Cc1ccccc1)C1=C(O)CCCC1=O | 0.891µM | 2.38µM | 15.8µM | ? | i | i
Cc1ccc(CN(C)C(=O)c2ccc3c(c2)NC(=O)CS3)o1 | ? | ? | i[11.4 µM] | i | 31.6µM | i
CC1CCCC(C)N1/N=C/c1cc(Br)c(O)c(Br)c1 (stereo not drawn) | 5.6µM | nt | nt | nt | 56µM | i
CCn1c(SCC(=O)Nc2oc(-c3ccccc3)c(-c3ccccc3)c2C#N)nnc1-c1ccncc1 | 7.94µM | ? | ? | i | i | ?
CCN(CC)S(=O)(=O)c1ccc(OC)c(NC(=O)/C=C/c2ccco2)c1 | nt | ? | i[11.4 µM] | ? | 25µM | 71µM
SMILES | G9a block | PLK1 PBD inh | JMJD2A Tudor inh | HP1b binding inh | Sfp PPTase inh | BAZ2B inh
O=C(CN1C(=O)c2ccccc2C1=O)Nc1ccc(Cl)cn1 | ? | 27µM | i[11.4 µM] | i | i | i
CC(C)=N/N=C(\N)SCc1ccccc1 | 7.9µM | i | i | i | i | 79µM
COc1ccc(N2CCN(C(=O)C(OC(C)=O)c3ccccc3)CC2)cc1 (stereo not drawn) | 8.9µM | i | i | i | i | i
COc1cccc(CNCCCSc2nnnn2C)c1 | i | nt | i | i | nt | i
O=C(c1ccccc1)[C@@H]1O[C@H]1c1ccc(-c2ccccc2)cc1 | nt | nt | nt | nt | i | nt
COc1cccc([C@@H]2Oc3ccc(OC)cc3C(=O)[C@H]2OC(=O)NC2CCCC2)c1 | nt | nt | nt | nt | i | nt
COc1ccc2c(-c3ccccc3)cc(SC(C)C(N)=O)nc2c1 (stereo not drawn) | 13µM | ? | i | i | i | i
CN(C)S(=O)(=O)c1ccc(C(=O)Nc2nnc(SCc3ccccc3)s2)cc1 | i | i | i | i | i | i
Cn1nnnc1SCC(=O)NC(=O)Cc1ccccc1 | i | 3µM | ? | ? | i | i
CN1CCC(N(C)C(=O)c2ccc(Cl)c(S(=O)(=O)N3CCc4ccccc43)c2)CC1 | nt | i | i | i | nt | nt
CCCC(=O)NC(=S)Nc1nc(-c2ccc(OC)cc2)cs1 | i | i | i | i | i | i
Cc1[nH]c2ccc(C(=O)N3CCN(c4cccc(Cl)c4)CC3)cc2c1C | 40µM | i | ? | i | i | ?
BrC(/C=N/N1CCN(Cc2ccccc2)CC1)=C/c1ccccc1 | ? | i | 40µM | i | i | ?
COC(=O)c1ccc(NC(=O)CCc2c(C)nc3c(c(C)nn3C(C)(C)C)c2C)cc1 | i | nt | i | i | nt | i
Cc1ccc(S(=O)(=O)NN2C(=O)c3ccccc3NC2c2ccccc2F)cc1 (stereo not drawn) | i | i | i | i | i | 50.1µM
COC(=O)c1c(C(=O)OC)c2ccccn2c1C(=O)c1ccccc1 | i | i | i | i | i | i
COc1ccc(S(=O)(=O)N2CCC(C)CC2)cc1N(C)S(=O)(=O)c1ccccc1 | i | i | i | i | i | i
C=CCn1c(N)c(C(=O)N2CCOCC2)sc1=S | ? | ? | i | i | i | i
CC/C(=N\Nc1ccccc1[N+](=O)[O-])c1ccc(O)cc1 | nt | i | 14µM | 13µM | ? | 6.3µM
O=C(O)CSc1nnc(-c2ccc(Cl)cc2Cl)n1-c1ccc(Cl)cc1 | i[0.501 µM] | i | i | i | i | i
CC12CCC(=O)N1C(C(=O)NNC(=O)COc1ccccc1F)CS2 (stereo not drawn) | i | i | i | i | nt | i
Nc1ccc(-c2nc3c(ccc4ccccc43)[nH]2)cc1 | ? | i | i | i | i | ?
CSc1nnc(-c2cc[n+](C)cc2)n1CCO | 7.9µM | i | 89µM | i | i | i
CCCC(=O)NC(c1ccc(OC)cc1)c1ccc2cccnc2c1O (stereo not drawn) | nt | i | 79.4µM | i | i | 20µM
CCN(Cc1ccncc1)C(=O)c1cc(COc2ccc(F)cc2F)on1 | 40µM | i | i | i | i | i
CC1(C(=O)NS(=O)(=O)c2cccc(Cl)c2)CCN1C(=O)C1(c2ccc(Cl)cc2)CCC1 (stereo not drawn) | nt | i | nt | nt | nt | nt
Cn1c(SCC(=O)N/N=C/C=C/c2ccco2)nc2ccccc21 | 7.08µM | i | ? | i | i | 44.7µM
CCOc1ccccc1NC(=O)N1CCN(C)c2ncccc21 | i | nt | i | i | nt | ?

High-throughput results: PubChem BioAssay, National Center for Advancing Translational Sciences (NCATS)
